Consider 22 molecules from PubChem BioAssay (NCATS).

Measured potencies and affinities stand elsewhere. Active and inactive are the calls of the source. No rule for the calls is given here.
Also: 0% is about no effect.

For the experiment the following is noted: Ebola virus entry assay, green fluorescence channel.
As for `COc1ccc(C(=O)CC(=O)c2ccc(C(C)(C)C)cc2)cc1`, the efficacy was -14.9% (inactive).

For the molecule `N#CCC(=O)NN`, the efficacy was -12.5% (inactive). In the case of `O=P(O)(O)OCC(O)CO` (configuration not stated), the efficacy was 14.9% (inactive). Regarding `CC(=O)N[C@@H](CC(C)C)C(=O)O`, the efficacy was -14.4% (inactive). Under `O=C1CC[C@H](C(=O)N2CCCCC2)N1` stands -19.2% (inactive); under `COc1cc(C=O)ccc1O`, -12.7% (inactive); under `CC(C)CCOC(=O)c1ccc(N(C)C)cc1`, -19.6% (inactive). Regarding `COc1nccnc1NS(=O)(=O)c1ccc(N)cc1`, the efficacy is -13.7% (inactive). Regarding `OCc1cccnc1`, the efficacy was -9.44% (inactive). `CN1CCN(N)CC1`: the efficacy is 16.4% (inactive). For `CC1CCN(CCCC(=O)c2ccc(F)cc2)CC1`, the efficacy is -14.6% (inactive). Consider `CCCOC(=O)c1ccccc1`, for which the efficacy was 17.4% (inactive). Consider `CC(C)(Oc1ccc(Cl)cc1)C(=O)OCCCOC(=O)C(C)(C)Oc1ccc(Cl)cc1`, for which the efficacy was -14% (inactive). Consider `O=C1c2ccccc2C(=O)c2c1ccc(O)c2O`, for which the efficacy is -18.6% (inactive). For `NC(=O)c1cccnc1`, the efficacy is -19.3% (inactive). As to `Cc1coc2ccccc2c1=O`, the efficacy was -25.1% (inactive).

As for `C[N+](C)(C)CCCCCC[N+](C)(C)C`, the efficacy was -15% (inactive). Under `CCOc1ccc(NC(=O)CC(C)O)cc1` (configuration not stated) stands 16.1% (inactive); under `Cc1ncc(CO)c(CO)c1O`, -13.2% (inactive). In the case of `Cc1ccc(Nc2nccc(N(C)c3ccc4c(C)n(C)nc4c3)n2)cc1S(N)(=O)=O`, the efficacy is 37.4% (inactive). Under `Cc1cc(=O)[nH]c(=S)[nH]1` stands -11.2% (inactive); under `CCCCOC(=O)c1ccc(N)cc1`, 12.8% (inactive).
